This note sets out measurements from PubChem BioAssay (NCI).

The panel holds about 83,000 compounds, 20% with a hit somewhere; the sample as a whole holds those more often.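 Percent growth is the endpoint: 0 to 100 indicates growth inhibition (40 means 60% inhibition), 0 means no net growth, and negative values indicate cell death.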 A number with no mark means an inactive call. Active and inactive are the calls of the source. Rule for the calls: active = growth percent below 10; inactive = the rest.

One experiment deals with SK-OV-3 ovarian. Nature of the experiment: NCI-60 one-dose screen, 48 h (100 = growth as untreated, 0 = no growth, -100 = all killed). The settings on record: 10 µM unless noted.
Turning to `NS(=O)(=O)c1ccc(C2C3=C(CCCC3=O)OC3=C2C(=O)c2ccccc2C3=O)cc1` (centres undefined), the growth is -23.9% (active).
Same read-out and setting: as for `COc1ccc2nc3nc4ccc[nH]c4cc3c2c1`, the figure is 89%; as for `COc1ccc(Nc2nc(SCC(C)C)nc(-c3ccc(F)cc3)c2C#N)cc1`, 73.4%.
Same read-out and setting: the result for `NC(=O)CN1C(=O)c2ccccc2C1=O` reads 106%; that for `COc1cccc(C(=O)OCCn2nc3c4c(cccc42)C(=O)c2ccccc2-3)c1O`, 120%; that for `c1ccc(-c2n(Cc3ccc4ccccc4n3)cc[n+]2Cc2ccc3ccccc3c2)cc1`, -12.4% (active).

The test system of another experiment is IGROV1 ovarian. The description is as above. The note with it: 10 µM unless noted.
As to `O=C(CCc1nnc2sc(OCc3ccccc3)nn12)c1nc2ccc([N+](=O)[O-])cc2[nH]1`, the growth is 93.8%.
On the same count and under the same terms, the result for `NC[C@@H]1CCN(c2cc3c(cc2F)c(=O)n(N)c(=O)n3Cc2ccc(-c3ccccc3)cc2)C1` reads 91.9%.
Same read-out and setting: as for `O=C(/C(=C/c1ccc([N+](=O)[O-])cc1)SCc1ccc(F)cc1)c1ccc(Cl)cc1`, the figure is 53.8%.
Take `c1ccc(-c2cn3ccnc3c(-c3ccc4c(c3)ncn4C3CCCCC3)n2)cc1`: the growth is 106%.
On the same count and under the same terms, the result for `CCOC(=O)c1sc(/N=C2\NC(=O)/C(=C/c3ccc(N4CCN(C)CC4)cc3)S2)nc1C` reads 99.5%; that for `N#Cc1ccc(C2C3=C(CCCC3=O)OC3=C2C(=O)c2ccccc2C3=O)cc1` (centres undefined), 40%.
With `c1ccc(-c2n(Cc3ccc4ccccc4n3)cc[n+]2Cc2ccc3ccccc3c2)cc1`, the growth was -15.4% (active).

Another experiment has as its system OVCAR-3 ovarian. The experiment is described as above. The settings on record: 10 µM unless noted.
For `O=C(Nc1nc2ccc(C(F)(F)F)cc2s1)c1cc(Cl)ccc1O`, the growth was 8.08% (active).
In the case of `NC(N)=NC(N)=Nc1cc2ccccc2c2ccccc12`, the growth was 63.2%.
Regarding `CC(=O)Oc1c2c(nc3c1c1ccccc1n3Cc1ccccc1)-c1ccccc1C2`, the growth is 79%.
On the same count and under the same terms, as for `CN1C(=O)c2cc(Cl)nc3c(NC(=O)c4cccc(Cl)c4)c(Cl)c(NC(=O)c4cccc(Cl)c4)c1c23`, the figure is -52.7% (active); as for `CCOCCc1c(O)nc(SC)[nH]c1=O`, 186%; as for `COc1ccc2[nH]c(=O)c(/C=C/C(=O)/C=C/c3ccc(O)c(OC)c3)cc2c1`, -11.2% (active).
The same measure, in the same setting: the result for `CCOC(=O)c1c(C)nc2c(c1N)/C(=C/c1cccs1)C(=O)N2Cc1ccccc1` reads 53.2%; that for `O=C(CCc1nnc2sc(OCc3ccccc3)nn12)c1nc2ccc([N+](=O)[O-])cc2[nH]1`, 96.4%.
Still for that read-out and setting: as for `COc1ccc2c(c1)Oc1nc(N)c(C#N)c(N)c1C2Sc1ccc(O)cc1` (centres undefined), the figure is 79.7%; as for `O=C(Nc1nccs1)c1noc2ccccc12`, 110%.
For the compound `Cc1cccc(C)c1NCc1nnc(-c2ccco2)o1`, the growth is 94.8%.
For `CCOC(=O)C1=C(C)n2nc(CC#N)c(C#N)c2NC1c1ccc(Cl)cc1` (centres undefined), the growth is 89.3%.
Take `CCOc1ccccc1C(=O)/C=C/c1cc2ccccc2[nH]c1=O`: the growth is -30.7% (active).
As for `COc1cc(NC(=O)Nc2cnc(Nc3ccc(N4CCOCC4)cc3)nc2Oc2ccc(F)cc2)cc(OC)c1`, the growth is 97.8%.
`Cc1cc(Cl)cc(CN(Cc2ccccc2)Cc2c(O)ccc3ccccc23)c1O`: the growth was 91.7%.
With `NC[C@@H]1CCN(c2cc3c(cc2F)c(=O)n(N)c(=O)n3Cc2ccc(-c3ccccc3)cc2)C1`, the growth was 96.4%.
Turning to `O=C(/C(=C/c1ccc([N+](=O)[O-])cc1)SCc1ccc(F)cc1)c1ccc(Cl)cc1`, the growth is 70.5%.
Still for that read-out and setting: the result for `COc1ccc(Cl)c([N+](=O)[O-])c1` reads 112%; that for `COc1cc(C)ccc1Oc1nc(Nc2ccc(N3CCOCC3)cc2)ncc1N=Cc1cc(C(F)(F)F)cc(C(F)(F)F)c1`, 76.5%; that for `c1ccc(-c2cn3ccnc3c(-c3ccc4c(c3)ncn4C3CCCCC3)n2)cc1`, 101%.
Still for that read-out and setting: the result for `Nc1c(C(=O)Nc2cccc3ccccc23)sc2nc3c(cc12)COCC3` reads 19.8%.
For `O=C1CCC23OC(C(O)c4ccccc4N12)C1C(Br)=NOC13` (centres undefined), the growth was 105%.
The same measure, in the same setting: the result for `O=Cc1[nH]c(Sc2ccccc2)c2ccccc12` reads 50.4%.
The same measure, in the same setting: as for `CCOC(=O)c1sc(/N=C2\NC(=O)/C(=C/c3ccc(N4CCN(C)CC4)cc3)S2)nc1C`, the figure is 96.3%; as for `COc1cc(C2=NN(c3ccccc3)C(c3cccc(Nc4ccnc5cc(C(F)(F)F)ccc45)c3)C2)cc(OC)c1OC` (centres undefined), 88.1%.
Same read-out and setting: as for `COc1ccc(-c2cc(-c3nnc(SCC(=O)Nc4ccc(/C(C)=N\O)cc4)n3-c3ccccc3)c3cc(OC)ccc3n2)cc1`, the figure is 77.4%.
